Pf growth 96h: P. falciparum growth inhibition at 96 hour, primary screen for plastid delayed-death inhibitors | P. falciparum luciferase reporter growth, 96 h | Potency, µM (series often up to 28.7 µM), usual class: inhibitors | 6.9% of 320,000 active | AID 504834
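Erythrocytes infected with luciferase-expressing P. falciparum were dispensed at 2% hematocrit and 0.05% parasitemia (final), then incubated with compounds 96 hours at 37 C in 5% CO2. Luminescence after detection reagent addition reported growth.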
Pf growth 48h: inhibits P. falciparum growth in the first generation, 48 h | P. falciparum luciferase growth in erythrocytes, 48 h | Potency, µM (series often up to 28.7 µM), most hits filed as inhibitors | 5.9% of 310,000 active
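First compound was added to culture medium, then infected red cells at 0.1% parasitemia and 2% hematocrit (final). After incubation at 37 C under 5% CO2, luciferase detection reagent was dispensed and light output recorded.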
NS1 function inh: inhibitors of influenza NS1 protein function; Potency, µM (series often up to 46.1 µM); 0.4% of 270,000 active; calls by dose curve; also: actives are rising curves; nearly all actives have a fitted effect of over 50% in size
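OD600 was taken as the measure of yeast growth restored by compound in an NS1-expressing S. cerevisiae strain. Cells had been washed out of glucose medium and diluted 1:100 into galactose -URA medium, pH 6.0.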
HCV inh: HCV inhibition; AID 651820; Potency, µM (doses to about 41.8 µM), usual class: inhibitors; Huh7.5.1 HCVcc-Cre infection, luciferase reporter, 44 h; 3.4% of 340,000 active
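Infectious HCVcc-Cre (~0.5 moi) was added to cells just after compound, with cells seeded 4 h earlier at 1,000 per well. Luciferase activity after 44 h culture reported infection; substrate was incubated 15 min at room temperature before reading.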
Vaccinia mCherry: vaccinia inhibition (mCherry reporter); Potency, µM (series often up to 36.5 µM), actives largely listed as inhibitors; Vaccinia virus mCherry reporter infection, fluorescence; 0.63% of 310,000 active; calls by dose curve; tested in A549 cells; also: nearly all actives have a fitted effect of over 35% in size
Vaccinia Venus: vaccinia inhibition (Venus reporter); Vaccinia virus Venus reporter expression, fluorescence; Potency, µM (doses to about 36.5 µM), actives largely listed as inhibitors; 0.46% of 330,000 active; AID 720580; calls by dose curve; tested in A549 cells; also: nearly all actives have a fitted effect of over 30% in size
Numbers stand for hits; 0 = inactive; ? = inconclusive; - = not tested or not shown; [ ] = remark or other dose. Rows were chosen to be rich in hits. Some 11% of all compounds tested hit in one or more screens of this group. Unless noted, calls follow the shape of the dose curve; as a rule, active = well fitted inhibition curve with a large enough effect; inconclusive = small, poorly fitted or top-dose-only effect, or another doubt; inactive = no such curve, though single readings can be large or run the other way.

SMILES	Pf growth 96h	Pf growth 48h	NS1 function inh	HCV inh	Vaccinia mCherry	Vaccinia Venus
O=C(C1CCN(S(=O)(=O)c2cccc3nsnc23)CC1)N1CCc2ccccc2C1	0	?	0	0	0	0
COc1ccc(-c2oc(=O)c3cc(OC)c(OC)cc3c2-c2ccc3c(c2)OCO3)cc1	-	-	-	?	0	0
Cc1cccc(CNC(=O)c2ccc3nc(Cc4ccccc4F)oc3c2)n1	0	0	0	0	0	0
Cc1ccc(OCc2cc(C(=O)NCc3cn4ccccc4n3)no2)cc1C	?	0	0	?	-	-
Cn1cc([N+](=O)[O-])c(C(=O)Nc2cc(Oc3ccccc3)cc([N+](=O)[O-])c2)n1	?	0	0	?	14µM	?
Cc1c(Br)cc(C(=O)NC2CCCCC2)c(C)c1C	?	0	0	0	-	-
CC(=O)Nc1ccc(S(=O)(=O)N2CCNC(=O)C2)cc1	-	-	-	0	0	0
COc1ccc(Cl)cc1NC(=O)c1[nH]nc(OC)c1[N+](=O)[O-]	0	0	0	0	-	-
Cc1ccc(NC(=O)CSc2nnc(Cc3ccccc3)o2)c(C)c1	0	?	-	0	0	0
Cc1csc(NC(=O)CSc2ncnc3c2cnn3-c2ccccc2Cl)n1	0	0	0	18µM	?	?
FC(F)(F)c1ccccc1NC(=S)NN1CCOCC1	0	-	0	0	-	-
O=C(Nc1ccncc1)C1CCCN(S(=O)(=O)c2cccc3cccnc23)C1 (stereo not given)	5.86µM	0	0	?	-	-
CN(C)S(=O)(=O)c1cccc(NC(=O)c2cc3ccccc3o2)c1	-	0	0	?	-	-
CC(C)=CCC/C(C)=C/CC(C)(C)CNCCN1CCNCC1	4.65µM	4.65µM	0	-	-	-
COC(=O)[C@]1(C)N[C@H](c2ccc(SC3CCCCC3)cc2)[C@@H]2C(=O)N(C)C(=O)[C@@H]21	?	?	-	0	?	0
COc1cc(/C=C2/SC(=S)N(c3ccccc3)C2=O)ccc1Oc1nc(N2CCOCC2)nc(N2CCOCC2)n1	0	0	0	0	0	0
COc1ccccc1[C@@H]1C(c2ccccc2)=NN(c2ccc(Br)cc2)[C@H]1C(=O)N1CCOC1=O	-	-	-	0	0	0
COc1ccc(/C=C2\SC(N3CCc4ccccc4C3)=NC2=O)cc1	?	?	0	0	0	0
CC(C)(C)NC(=O)c1nc2nc(-c3ccccc3)cc(C(F)(F)F)n2n1	?	0	0	0	0	0
O=C(NNc1ccccn1)C(c1ccccc1)c1ccccc1	?	0	-	0	0	0
Cc1ccc(-n2c(-c3ccccc3)nsc2=NC#N)cc1	-	-	-	-	3.5µM	4.5µM
CCOc1cc(NC(=S)Nc2cccc(OC)c2)c(OCC)cc1NC(=O)c1ccc(C)cc1	0	?	?	?	-	-
O=C(CSc1nnc(CNC(=O)c2ccco2)o1)Nc1ccc(Cl)cc1	10µM	0	0	0	-	-
c1ccc(C(c2ccccc2)c2noc(CN3CCC(c4ccncc4)CC3)n2)cc1	?	10.4µM	0	0	0	0
CC1CC(C)CN(C(=O)C(C)N(C)CC(=O)Nc2ccccc2Cl)C1 (stereo not given)	0	0	-	0	0	0
SMILES	Pf growth 96h	Pf growth 48h	NS1 function inh	HCV inh	Vaccinia mCherry	Vaccinia Venus
O=C(c1cccc(N2CCCC2=O)c1)N1CCC(Oc2cccc(CN3CCN(c4ccccn4)CC3)c2)CC1	-	-	-	-	?	0
COC(=O)C1C(=O)C2=C(CC1C)NC(C)=C(C(=O)OC1CCCCC1)C2c1ccc(N(C)C)cc1 (stereo not given)	0	5.9µM	0	?	0	0
COc1ccc(C(=O)N(C)Cc2nc3ccccc3c(=O)[nH]2)cc1S(=O)(=O)N1CCCC1	?	0	-	0	-	-
COc1ccc2c(c1OC)C(=O)N1c3ccccc3N=C(c3ccc([N+](=O)[O-])cc3)CC21 (stereo not given)	0	2.6µM	?	0	0	0
CC(C)NC(=O)NC(=O)COC(=O)c1cc(S(=O)(=O)N2CCCCC2)ccc1N1CCOCC1	?	8.3µM	0	0	-	-
Cc1noc(C)c1COc1ccc(C(=O)NNC(=O)c2ccccc2O)cc1	?	0	-	0	3.5µM	?
CCN(CC)S(=O)(=O)c1ccc(-c2nnc(SCc3nnc(-c4ccc(C)cc4)o3)o2)cc1	0	0	0	0	0.0011µM	?
COc1ccc(NC(=O)N2CCN(c3ccc([N+](=O)[O-])cc3)CC2)cc1OC	?	0[5.75 µM]	-	10µM	0	0
Cc1sc2ncn(CC(=O)NCCCC(=O)N3CCC4(CC3)OCCO4)c(=O)c2c1C	?	0	0	0	-	-
Cc1nn(-c2ccccc2)c2nc(-c3ccccc3)cc(C(=O)N3CCOCC3)c12	2.08µM	0	-	?	0	0
CC1=CC(C)(C)N(C(=O)C(C)N2C(=O)c3ccccc3C2=O)c2c(C)cc(C)cc21 (stereo not given)	-	10µM	0	0	-	-
COc1ccc(-n2c(-c3ccc(Cl)cc3)c[n+]3c2CCc2ccccc2-3)cc1	?	1.9µM	-	0	0	0
CCCCC(CC)COP(=O)(OCC(CC)CCCC)OCC(CC)CCCC (stereo not given)	?	0	-	0	2.5µM	?
CCC1Nc2ncnc(N3CCOCC3)c2N(Cc2ccccc2)C1=O (stereo not given)	0	?	-	0	0	0

Source: PubChem
